“And” between values parts separate entries of the source, which are not always exact repeats. Equal entries are not always repeated. Results filed as inconclusive are left out. Entries that show only a call come without a potency. The source holds several records for some structures; these can differ, active in one and inactive in another. The source made the active and inactive calls. Unless noted, calls follow the shape of the dose curve; as a rule, active = well fitted curve in the direction sought with a large enough effect; inconclusive = small, poorly fitted or top-dose-only effect, or another doubt; inactive = no such curve, though single readings can be large; an effect the other way counts as inactive or inconclusive.
How the values were obtained:
[1] = Cell Viability - Jurkat (AID 426;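 active = dose-dependent loss of cell ATP signal giving a full or clear fitted curve, ranked by lower potency value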;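 also: potency is read from the fitted curve at half-maximal effect; cells exposed to compound for 40 hours at 37 °C before ATP read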); conditions: qHTS
Method in brief: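 Cytotoxicity taken as drop in cellular ATP (CellTiter-Glo luminescence, 20 min room temperature) after 40 hr, 37C treatment of 5000 Jurkat Clone E6-1 cells per well; concentration-response fitted with Hill equation for AC50.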

[2] = Cell Viability - SK-N-SH (AID 435; calls by dose curve; also: potency is read from the fitted curve at half-maximal effect); conditions: SK-N-SH neuroblastoma cell viability qHTS
Method in brief: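 Human neuroblastoma line, 40 h exposure at 37 °C, ATP quantified via luciferase luminescence; DMSO and 100 uM tamoxifen define 0 and 100% inhibition for AC50 fitting.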

[3] = Cell Viability - HUV-EC-C (AID 542); conditions: HUV-EC-C endothelial cell viability, qHTS; series mostly up to 92.2 µM;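 also: cells exposed to compound for 40 hours; nearly all actives have a fitted effect of over 35% in size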; also: potency is read from the fitted curve at half-maximal effect
Method in brief: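 CellTiter-Glo luminescence measured ATP loss in HUV-EC-C cells (1000/well) after 40 hr compound exposure at 37 °C, in complete culture medium. Concentration-response data were Hill-fitted to give AC50.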

[4] = Cell Viability - H-4-II-E (AID 543); conditions: H-4-II-E rat hepatoma viability; series mostly up to 92.2 µM;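 also: cells exposed to compound for 40 hours; nearly all actives have a fitted effect of over 35% in size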; also: potency is read from the fitted curve at half-maximal effect
Method in brief: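 CellTiter-Glo luminescence (intracellular ATP) measured after 40 h compound exposure at 37 °C in H-4-II-E rat hepatoma cells seeded at 1500/well. Values are AC50s fitted with the standard Hill equation.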

[5] = Cellular Toxicity (caspase-3) HUV-EC-C (AID 656); conditions: HUV-EC-C cells, caspase-3 activation (apoptosis), vehicle = 0, 100 µM tamoxifen = 100%; series mostly up to 92.2 µM
Method in brief: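 Concentration-dependent caspase 3/7 induction was assessed in HUV-EC-C cells exposed for 16 hours. Data scaled between DMSO and tamoxifen (100 uM) controls.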

[6] = Cellular Toxicity (caspase-3) BJ (AID 658); conditions: BJ fibroblasts, luminescence, normalized: DMSO 0%, staurosporine 100%; series mostly up to 91.7 µM
Method in brief: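 Plated BJ cells (1000/well) rested 5 hr, received compound for 16 hr at 37 °C, then Caspase-Glo 3/7 reagent for 1 hr at room temperature before luminescence reading.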

[7] = Cellular Toxicity (caspase-3) MRC-5 (AID 659); conditions: MRC-5 cells, luminescence, normalized: DMSO 0%, 10 µM staurosporine 100%; series mostly up to 91.7 µM
Method in brief: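 Apoptosis readout in MRC-5 cells: luciferase light generated after caspase 3/7 cleaves a peptide-aminoluciferin substrate, measured post 16 hr compound incubation at 37 °C.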

[8] = Cellular Toxicity (caspase-3) Mesangial (AID 660); conditions: mesangial cells; Potency: caspase-3 activation; series mostly up to 91.7 µM;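 also: combined caspase 3 and 7 activity read by Caspase-Glo luminescence; cells exposed to compound for 16 h before the caspase read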
Method in brief: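 Caspase 3/7 activation measured by Caspase-Glo 3/7 luminescence (20 min, room temperature) following 16 h exposure of mesangial cells (1000/well); AC50 from Hill-equation fit, normalized to DMSO and 100 uM tamoxifen.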

[9] = Cellular Toxicity (caspase-3) Hek293 (AID 664); conditions: HEK293 caspase-3 activation, DMSO = 0%, 100 µM tamoxifen = 100%; at 92.2 µM (top of the series);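 also: cells exposed to compound for 16 h at 37 °C before readout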
Method in brief: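 Concentration-response qHTS: caspase 3/7 activation measured by luminescent aminoluciferin substrate cleavage after 16 h compound exposure of Hek 293 cells. AC50 from Hill equation, with DMSO as basal and 100 uM tamoxifen as 100%.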

[10] = Cellular Toxicity (caspase-3) N2a (AID 665); conditions: N2a cells, luminescence, normalized: DMSO 0%, 10 µM staurosporine 100%; series mostly up to 92.2 µM;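 also: compound exposure lasted 16 h at 37 °C before readout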
Method in brief: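 Caspase-3/7 activation measured as luminescence from Caspase-Glo reagent (1 h, room temperature) after 16 h compound exposure of mouse N2a cells. AC50 values from Hill-equation concentration-response, scaled between DMSO and 10 uM staurosporine.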

[11] = Cellular Toxicity (caspase-3) NIH 3T3 (AID 666); conditions: NIH 3T3 caspase-3 activation, apoptosis/toxicity, 0% DMSO, 100% is 100 µM tamoxifen; series mostly up to 92.2 µM;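 also: caspase signal read after 16 h compound exposure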
Method in brief: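 Caspase-Glo 3/7 luminescence reported caspase activation in 1000 NIH 3T3 cells/well after 16 h compound exposure at 37 C. DMSO set basal and 100 uM tamoxifen set 100% stimulation; concentration-response modeled with the Hill equation for AC50.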

[12] = Cell Viability - LYMP2-001 (AID 921); conditions: LYMP2-001 lymphoblastoid cell viability; series mostly up to 92.2 µM; also: nearly all actives have a fitted effect of over 70% in size; also: potency is read from the fitted curve at half-maximal effect
Method in brief: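 A lymphoblastoid cell line of human origin was treated with library compounds across a concentration series for 24 hours, and viable cell number was estimated from ATP-driven luciferase light output. Hill modeling gave AC50.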

[13] = Cell Viability - LYMP1-002 - Assay at 16 hr (AID 948); conditions: LYMP1-002 lymphoblastoid cell viability; series mostly up to 92.2 µM; also: potency is read from the fitted curve at half-maximal effect
Method in brief: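 In this qHTS, lymphoblastoid LYMP1-002 cells (human) receive compounds for 16 hr at 37 C. Viability is taken from CellTiter-Glo ATP luminescence, and AC50 derives from standard Hill fits.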

[14] = Cell Viability - LYMP1-003 - Assay at 24 hr (AID 963); conditions: LYMP1-003 lymphoblastoid cell viability; series mostly up to 92.2 µM; also: potency is read from the fitted curve at half-maximal effect
Method in brief: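 Concentration-response qHTS: ATP loss measured by CellTiter-Glo luminescence after 24 h compound exposure at 37 C. Cells were LYMP1-003 human lymphoblastoid, 2500 per well. AC50 derived via standard Hill equation modeling.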

[15] = Cell Viability - LYMP1-003 - Assay at 40 hr (AID 964); conditions: LYMP1-003 lymphoblastoid viability; series mostly up to 92.2 µM; also: nearly all actives have a fitted effect of over 60% in size; also: potency is read from the fitted curve at half-maximal effect
Method in brief: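 Viability is taken as cellular ATP, read by CellTiter-Glo luminescence after 40 h of compound exposure at 37 C. Cells: human lymphoblastoid line LYMP1-003 at 2500/well; AC50 values derived by Hill-equation fitting of concentration-response data.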

[16] = Cell Viability - LYMP2-003 (AID 965); conditions: LYMP2-003 lymphoblastoid cell viability; series mostly up to 92.2 µM;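 also: cells exposed to compounds for 24 h before reading; nearly all actives have a fitted effect of over 50% in size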; also: potency is read from the fitted curve at half-maximal effect
Method in brief: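 qHTS, human lymphoblastoid line, 2500 cells/well, complete medium. 24 h drug, 37 C. ATP-based luminescent readout; Hill-fit AC50.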

[17] = Cell Viability - LYMP2-015 (AID 971); conditions: LYMP2-015 lymphoblastoid cell viability; series mostly up to 92.2 µM; also: nearly all actives have a fitted effect of over 55% in size; also: potency is read from the fitted curve at half-maximal effect
Method in brief: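 Cytotoxicity readout: decrease in intracellular ATP (CellTiter-Glo luminescence) in 2500 LYMP2-015 lymphoblastoid cells/well after 24 h compound exposure at 37 C. Concentration-response data fitted with the standard Hill equation to give AC50.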

[18] = Cell Viability - LYMP2-019 (AID 973); conditions: LYMP2-019 lymphoblastoid cell line viability; series mostly up to 92.2 µM; also: nearly all actives have a fitted effect of over 55% in size; also: potency is read from the fitted curve at half-maximal effect
Method in brief: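 AC50 values come from Hill-equation fits of luminescent intracellular ATP (CellTiter-Glo, 30 min, room temperature) following 24 h compound exposure at 37 C. Cells: LYMP2-019 lymphoblastoid line, 2500 per well, in complete culture medium.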

[19] = Cell Viability - LYMP2-016 (AID 984); conditions: LYMP2-016 lymphoblastoid cell viability, qHTS; series mostly up to 92.2 µM;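 also: cells exposed to compound for 24 hours at 37 °C; nearly all actives have a fitted effect of over 55% in size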; also: potency is read from the fitted curve at half-maximal effect
Method in brief: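 Concentration-dependent ATP depletion measured in LYMP2-016 lymphoblastoid cells, 24 h, 37 C; luciferase-based luminescent detection; Hill-equation AC50.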

[20] = Cell Viability - LYMP2-018 (AID 985); conditions: LYMP2-018 lymphoblastoid cells, viability (qHTS); series mostly up to 92.2 µM; also: nearly all actives have a fitted effect of over 50% in size; also: potency is read from the fitted curve at half-maximal effect
Method in brief: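 Viability read as CellTiter-Glo luminescence (cellular ATP) after 24 hr compound exposure at 37 C of 2500 LYMP2-018 lymphoblastoid cells/well, pre-plated 5 hr. Hill-equation modelling gave AC50.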

Row | SMILES | Potency [1] | Potency [2] | Potency [3] | Potency [4] | outcome [5] | outcome [6] | outcome [7] | Potency [8] | caspase-3 activation [9] | outcome [10] | outcome [11] | Potency [12] | Potency [13] | Potency [14] | Potency [15] | Potency [16] | Potency [17] | Potency [18] | Potency [19] | Potency [20]
1 | C#CCO | > 92 µM (inactive) | > 92 µM (inactive) | inactive | inactive | inactive | inactive | inactive | inactive | 1.98% (inactive) | inactive | inactive | inactive | inactive | inactive | inactive | inactive | inactive | inactive | inactive | inactive
2 | O=[N+]([O-])c1cc(C(F)(F)F)cc([N+](=O)[O-])c1Cl | 32.8 µM (active) | > 92 µM (inactive) | inactive | – | inactive | – | inactive | inactive | -11.2% (inactive) | inactive | inactive | 25.1 µM (active) | inactive | inactive | inactive | – | 31.6 µM (active) | 31.6 µM (active) | 31.6 µM (active) | 31.6 µM (active)
3 | CCCCCCCCn1sccc1=O | 7.52 µM (active) | 14.2 µM (active) | 25.1 µM (active) | 12.6 µM (active) | inactive | inactive | inactive | – | -9.61% (inactive) | inactive | inactive | 2 µM (active) | 15.8 µM (active) | 25.1 µM (active) | 25.1 µM (active) | 6.31 µM (active) | 3.16 µM (active) | 3.98 µM (active) | 6.31 µM (active) | 5.01 µM (active)
4 | c1ccc2cc3c(cc2c1)-c1cccc2cccc-3c12 | > 92 µM (inactive) | > 92 µM (inactive) | inactive | inactive | inactive | inactive | inactive | inactive | -1.28% (inactive) | inactive | inactive | inactive | inactive | inactive | inactive | inactive | inactive | inactive | inactive | inactive
5 | N#CSCSC#N | 3.31 µM (active) | 14 µM (active) | 25.1 µM (active) | 10 µM (active) | inactive | inactive | – | inactive | -10.2% (inactive) | inactive | inactive | 5.01 µM (active) | 31.6 µM (active) | 25.1 µM (active) | 39.8 µM (active) | 10 µM (active) | 5.01 µM (active) | 5.01 µM (active) | 7.94 µM (active) | 7.94 µM (active)
6 | FC(F)(F)c1ccc(Cl)cc1 | > 92 µM (inactive) | > 92 µM (inactive) | inactive | inactive | inactive | inactive | inactive | inactive | 3.4% (inactive) | inactive | inactive | inactive | inactive | inactive | inactive | inactive | inactive | inactive | inactive | inactive
7 | C(=NC1CCCCC1)=NC1CCCCC1 | – | – | inactive | 1.26 µM (active) | inactive | inactive | inactive | inactive | – | inactive | inactive | – | inactive | inactive | inactive | inactive | – | – | – | –
8 | Oc1c(Cl)cc(Cl)cc1Cl | – | > 92 µM (inactive) | – | – | – | – | – | – | – | – | – | – | – | – | – | – | – | – | – | –
9 | O=C1C2(Cl)C3(Cl)C4(Cl)C(Cl)(Cl)C5(Cl)C3(Cl)C1(Cl)C5(Cl)C24Cl (stereo not given) | 32.8 µM (active) and 53.4 µM (active) | 33.3 µM (active) and 51.3 µM (active) | 31.6 µM (active) and 63.1 µM (active) | 31.6 µM (active) and 50.1 µM (active) | inactive | – | inactive | – | 112% (active) and 177% (active) | inactive | inactive | inactive and 39.8 µM (active) | 39.8 µM (active) | 31.6 µM (active) and 50.1 µM (active) | 25.1 µM (active) and 50.1 µM (active) | 39.8 µM (active) | – | 50.1 µM (active) | – | 50.1 µM (active)
10 | COP(=O)(OC)O/C(=C\Cl)c1cc(Cl)c(Cl)cc1Cl | 32.2 µM (active) | 33.5 µM (active) | – | inactive | inactive | inactive | inactive | inactive | -4.53% (inactive) | inactive | inactive | inactive | inactive | inactive | inactive | inactive | inactive | inactive | inactive | –
11 | [CH3][Hg][Cl] | 1.49 µM (active) | 17.4 µM (active) | 15.8 µM (active) | 5.01 µM (active) | inactive | inactive | inactive | – | -9.46% (inactive) | inactive | – | 1.58 µM (active) | 39.8 µM (active) | 50.1 µM (active) | 50.1 µM (active) | 5.01 µM (active) | 3.16 µM (active) | 5.01 µM (active) | 3.98 µM (active) | 3.16 µM (active)
12 | CN(C)c1ccc(N=O)cc1 | 2.5 µM (active) | 7.28 µM (active) | inactive | 6.31 µM (active) | inactive | inactive | inactive | inactive | 9.09% (inactive) | inactive | inactive | 0.631 µM (active) | 7.94 µM (active) | 7.94 µM (active) | 3.98 µM (active) | 1.26 µM (active) | 1 µM (active) | 1 µM (active) | 1.58 µM (active) | 1.26 µM (active)

From PubChem BioAssay (NCATS)
